Most compounds without a hit are left out; they make up all but 2.9% or so of the library.
NR1D1 modulator = modulates human Rev-erb alpha binding to DNA | P20393 | Rev-erbα–FITC-DNA binding, fluorescence polarization, 90 min | activity, % at 10 µM | 370,000 tested, 0.79% active;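 active = activity above about 14%, limit read from the data; passing the limit was not always enough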;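 note: 0% = DMSO wells with 35 nM protein and 100% = DMSO wells with 750 nM protein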
Target sequence (P20393 whole entry, looked up): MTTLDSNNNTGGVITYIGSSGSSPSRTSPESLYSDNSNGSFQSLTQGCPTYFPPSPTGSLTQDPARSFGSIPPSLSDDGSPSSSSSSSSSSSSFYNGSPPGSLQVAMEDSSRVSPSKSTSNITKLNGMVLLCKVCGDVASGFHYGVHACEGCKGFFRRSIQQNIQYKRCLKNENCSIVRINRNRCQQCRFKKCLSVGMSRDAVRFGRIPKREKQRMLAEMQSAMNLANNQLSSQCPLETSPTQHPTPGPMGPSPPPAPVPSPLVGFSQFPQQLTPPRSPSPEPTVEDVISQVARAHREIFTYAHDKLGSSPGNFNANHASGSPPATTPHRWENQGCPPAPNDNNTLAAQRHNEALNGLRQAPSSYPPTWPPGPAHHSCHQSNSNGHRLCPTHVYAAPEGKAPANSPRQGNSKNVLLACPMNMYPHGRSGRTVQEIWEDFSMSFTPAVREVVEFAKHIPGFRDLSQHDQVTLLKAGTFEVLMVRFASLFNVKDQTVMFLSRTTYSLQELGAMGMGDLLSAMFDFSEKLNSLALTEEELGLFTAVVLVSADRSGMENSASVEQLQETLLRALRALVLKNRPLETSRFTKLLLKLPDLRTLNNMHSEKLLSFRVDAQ
SKN-1 inh = blocks SKN-1 activity in C. elegans; inhibition, % at 21.8 µM; C. elegans VP596 Pgst-4::GFP/RFP ratio, acrylamide-induced, 24 h; AID 624304; 360,000 tested, 0.49% active;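 active = interference check ratio from 0.5 to 1.5 plus GFP to RFP signal ratio inhibition reaching or exceeding a fixed threshold, cut at about 30% in these data, passing the limit was not always enough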
EP2 antag = inhibitors of human EP2 prostaglandin E2 receptor. P43116. C6 glioma cells expressing human EP2, cAMP TR-FRET; cells stimulated with saturating PGE2. inhibition, % at 25 µM. 260,000 tested, 0.52% active. AID 1422;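 active = percent inhibition above 40 after rounding to a whole number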;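 note: rat C6 glioma host cells with rolipram phosphodiesterase inhibitor present; the protocol text gives 20 µM as final concentration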
RAM inhibit = blocks the yeast RAM network; inhibition, % at 50 µM; 190,000 tested, 1.8% active; S. cerevisiae dse1pr::URA3 reporter, 5-FOA growth OD615, 2 d; analog-sensitive cbk1-as2 kinase mutant strain; AID 868;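 active = inhibition above a set limit, 3 SD over mean compound inhibition, cut at about 8.4% in these data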;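 note: 0% = DMSO-only wells with no growth and 100% = 10 µM 1-NA-PP1 full growth; inhibition rescues growth on 5-FOA so higher OD means more RAM inhibition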
EP2 modulator = modulates human prostaglandin E2 receptor EP2 signaling; P43116; EP2-expressing cells, cAMP HTRF FRET, PGE2 co-stimulation; induction, % at 25 µM; 260,000 tested, 0.83% active; AID 940;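 active = compounds whose cAMP rise, as percent of the full-agonist control response, exceeds 60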;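 note: rat C6 glioma line stably carrying human EP2 under a CMV promoter; the protocol text gives 20 µM as final concentration; 100% = response of wells given 1 µM PGE2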
PG9 binder = small molecules binding HIV-1 gp120 antibody PG9; TR-FRET gp120-PG9 antibody binding; inhibition, % at 6.7 µM; 360,000 tested, 0.43% active; in the data active = inhibition above about 8.5%
Rev-erbA confirm = Rev-erb alpha (human) modulation, hit confirmation; shares compounds with NR1D1 modulator; Rev-erb alpha FITC-DNA binding, fluorescence polarization, 90 min; activation, % at 25 µM; 3,000 tested, 61% active; AID 1259319;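 active = activation at or above a set limit, or at least 3 SD above the negative control mean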;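 note: 0% = 35 nM protein with DMSO and 100% = 750 nM protein high control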
RORg DNA counter = RORgamma DNA-binding activity, dose-response counter-screen. purified RORgamma protein-FITC-DNA binding, fluorescence polarization. IC50, µM. shares compounds with NR1D1 modulator. 910 tested, 8% active;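 active = Compounds whose fitted half-maximal concentration for disrupting protein-DNA binding is below 10 micromolar; the record names Rev-erb in its text, so the target is in doubt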
* = called active by the depositor; i = inactive; . = no result given.

SMILES	NR1D1 modulator	SKN-1 inh	EP2 antag	RAM inhibit	EP2 modulator	PG9 binder	Rev-erbA confirm	others
O=C1N/C(=C\c2ccc(N3CCOCC3)c(F)c2)C(=O)N1Cc1ccccc1	28.3*	18.1	12.3	5.7	17.1	0.0	-1.6
O=C(c1nc2ccccc2s1)C1CCN(C(=O)Cc2n[nH]c(=O)c3ccccc23)CC1	.	.	.	.	-32.9	.	.
O=[N+]([O-])c1ccc(N2CCCCC2)s1	22.8*	30.5	5.2	1.9	9.0	-2.9	18.0*
COc1ccc(/C(=N\O)c2ncc(C(F)(F)F)cc2Cl)cc1	4.0	1.3	14.1	0.5	28.8	1.3	.
COc1nc2ccc(C)cc2cc1-c1noc(-c2cccnc2)n1	34.9*	-3.6	17.1	0.8	17.0	-2.1	6.8
Cc1nc(SCC(=O)c2c(C)[nH]c3ccccc23)n[nH]1	.	.	8.0	.	-31.5	.	.
N#Cc1c(N)nc(SCC(=O)C23CC4CC(CC(C4)C2)C3)c(C#N)c1-c1ccc(Cl)cc1	81.1*	-18.2	31.8	4.6	16.1	-1.0	43.6*	RORg DNA counter=>40
O=C(COc1ccc([N+](=O)[O-])cc1)Nc1cccc2nsnc12	24.1*	5.9	.	.	.	-3.1	21.7*
Cc1nc(SCC(=O)Nc2ccc(C)c(F)c2)c2oc3ccccc3c2n1	778.9*	7.2	16.4	2.9	-3.9	-1.4	682.2*
CCC(CC)c1nnc(NC(=O)c2cc(Cl)ccc2Cl)s1	.	.	8.9	.	-24.8	.	.
COC(=O)c1ccc2nc(C3CCCCC3)c(Cc3ccccc3C(F)(F)F)n2c1	18.5*	2.6	.	.	.	-2.6	12.3*
Cc1ccccc1OCc1nnc(SCC(=O)N2C(C)CCCC2C)o1 (stereo not drawn)	.	.	9.6	.	-22.2	.	.
CCc1ccc2[nH]c(=O)c(C(c3nnnn3C(C)(C)C)N3CCN(c4ccccc4)CC3)cc2c1 (stereo not drawn)	.	.	13.0	.	35.4	.	.
Clc1ccc(N2CCN(c3ncnc4c3oc3ccccc34)CC2)cc1	36.7*	5.4	17.0	.	.	0.2	12.0
O=C(Cc1cccs1)N1CCC(Cn2nc(-c3ccccc3)ccc2=O)CC1	.	.	.	.	3.3	.	.
CC(=O)c1cccc(NC(=O)CCn2c(=S)oc3ccccc32)c1	29.3*	-0.5	.	.	.	-1.0	12.1
Cc1nc(N2CCN(c3ccccn3)CC2)c2c(C)c(C(=O)Nc3ccc(Br)cc3C)sc2n1	40.2*	15.5	.	.	.	1.1	-13.2
O=C(N/N=C/c1ccco1)c1ccccc1OCc1ccccc1Cl	-0.1	20.2	7.7	0.9	41.2	-2.0	.
O=C(CSc1nnc(CN2CCOCC2)n1-c1ccccc1)N1CCc2ccccc21	1.3	7.7	1.4	0.2	2.6	1.7	.
CCn1c(=O)c(CCC(=O)NCC2CCCO2)c(C)c2c(C)nn(-c3ccc(C)cc3)c21 (stereo not drawn)	19.5*	-20.5	.	.	.	4.4	2.4
COc1ccc(-n2nnnc2SCC(=O)c2ccc3c(c2)OCCO3)cc1	63.2*	14.7	31.1	6.2	-23.4	7.7	64.5*
COc1ccc(C(=O)N(Cc2ccco2)Cc2cccs2)c(O)c1	3.7	1.4	6.4	1.1	13.0	-0.1	.
O=C(NC1CC1)c1cc2sccc2n1Cc1ccc(F)cc1	.	.	6.7	.	-11.7	.	.
Cc1ccc(NC(=O)c2cc(NC(=O)c3ccco3)ccc2N2CCOCC2)cc1	-8.5	-13.2	17.4	1.8	7.9	0.6	.
COc1ccc(C2C(C(=O)c3ccco3)=C(O)C(=O)N2Cc2ccccc2)cc1OC (stereo not drawn)	.	.	16.3	.	-2.3	.	.
SMILES	NR1D1 modulator	SKN-1 inh	EP2 antag	RAM inhibit	EP2 modulator	PG9 binder	Rev-erbA confirm	others
CC1NC(=O)c2cc3ccccc3cc2-n2c1nc1cc(Cl)ccc1c2=O (stereo not drawn)	16.1*	-0.6	.	.	.	-1.4	-0.5
COc1ccc(C(=O)Nc2ccc(C(=O)Nc3cccnc3)cc2)cc1	25.9*	-8.9	.	.	.	0.8	23.9*
COc1cccc(-c2nnc(NC(=O)c3ccco3)s2)c1	-4.8	15.5	.	.	.	2.8	.
Cc1ccccc1Nc1nn2c(=O)c3ccc(C(=O)N4CCCC(C)C4)cc3nc2s1 (stereo not drawn)	-1.2	20.9	.	.	.	-1.1	.
N#Cc1ccc(-c2ccc(F)cc2)nc1SCC(=O)Nc1sc2c(c1C#N)CCC2	31.7*	16.2	20.0	5.9	19.0	-0.4	20.9*
Cc1sc(NC(=O)c2cccc(N3C(=O)CCC3=O)c2)nc1-c1ccccc1	-3.3	-1.5	.	.	.	0.2	.
N#Cc1ccccc1N1CCN(C(=O)C2CCN(c3ncnc4c3sc3cccc(F)c34)CC2)CC1	48.6*	.	.	.	.	.	33.7*	RORg DNA counter=>40
COc1ccc(N(C(C)C(=O)Nc2ccccc2C(=O)N2CCCC2)S(C)(=O)=O)cc1 (stereo not drawn)	.	.	12.1	.	-16.7	.	.
COc1cccc(-c2noc(-c3cccnc3)n2)c1	0.6	7.6	8.3	1.2	-3.8	-2.7	.
O=C(NCCc1ccccc1F)C1CCC(=O)N(Cc2ccccc2F)C1 (stereo not drawn)	-2.0	13.9	.	.	.	0.3	.
O=C(CSc1nnc2scc(-c3ccccc3)n12)Nc1nsc(-c2ccccc2)n1	43.5*	8.6	-0.9	3.5	-39.5	.	38.6*	RORg DNA counter=>40
CN(CC(=O)Nc1ccc(Cl)c(C(F)(F)F)c1)C(=O)c1cn2ccccc2n1	20.5*	18.2	.	.	.	-1.6	1.8
CCOC(=O)CNC(=O)c1cc(-c2ccccn2)nc2c(C)c(Cl)ccc12	18.6*	2.2	5.8	1.1	11.0	3.5	21.5*
O=c1c(Cl)c(N2CCN(S(=O)(=O)c3ccc(F)cc3)CC2)cnn1-c1cccc(Cl)c1	27.9*	0.7	14.2	5.4	-20.7	-0.2	27.5*
Cc1nc(C)c2c(=O)cc(-c3ccccc3)[nH]c2n1	-2.4	12.5	6.0	-0.3	9.2	1.7	.
COc1ccc(C(=O)NCCNc2nc3cc(C)cc(C)c3cc2C#N)nc1	22.8*	14.5	.	.	.	-2.3	44.5*	RORg DNA counter=>40
O=C(Nc1ccnc(=O)[nH]1)c1sc2ccccc2c1Cl	37.2*	-4.2	6.5	.	-7.3	2.5	22.6*
O=C(Cn1c(=O)c(=O)n(Cc2ccccc2)c2ccc(Cl)cc21)Nc1ccc(F)cc1F	28.6*	-2.3	4.9	7.5	18.3	-1.9	11.6
Cc1nnc2c(NCCC(C)C)nc3ccccc3n12	23.0*	23.3	.	.	.	-0.3	1.4
COc1ccc2cc(/C=N/NC(=O)c3c(Cl)cnn3C)c(Cl)nc2c1	23.8*	14.9	5.8	7.0	11.8	-3.9	11.0
CN(C)c1ccc2nc3c(=O)[nH]c(=O)nc-3n(CC(O)C(O)C(O)CO)c2c1 (stereo not drawn)	32.8*	85.1	.	.	.	-14.4	37.2*	RORg DNA counter=i
CCCC(=O)Nc1nc(SCC)ns1	.	.	7.7	.	-13.9	.	.
